Measurements published in PubChem BioAssay (NCI).
About 79,000 compounds went through this panel and 15% of them were active in at least one assay; those are over-represented in the sample as a whole. No stated cut-off is given here; in the data, active means growth inhibition above about 70%; inactive means the rest.

Legend:
[1] = NCI Yeast Anticancer Drug Screen. Data for the rad50 strain (AID 155);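 further: 0% = growth of vehicle-only cultures of the same strain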; conditions: S. cerevisiae rad50 strain growth inhibition; at 50.0 µM; active compounds read high
Outline: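 Yeast carrying a defined DNA repair defect were exposed to test compounds, and growth was compared with vehicle-treated controls to give percent inhibition.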

[2] = NCI Yeast Anticancer Drug Screen. Data for the mec2-1 strain (AID 157); conditions: S. cerevisiae mec2-1 strain, at 50.0 µM, active compounds read high
Outline: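 Yeast mec2-1 mutant treated with compound. Readout: growth inhibition vs vehicle controls.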

[3] = NCI Yeast Anticancer Drug Screen. Data for the sgs1 mgt1 strain (AID 161);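 further: 0% = growth of cultures given vehicle only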; conditions: S. cerevisiae sgs1 mgt1 strain, at 50.0 µM, active compounds read high
Outline: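 Genetically altered yeast, compound exposure, growth inhibition relative to vehicle.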

[4] = NCI Yeast Anticancer Drug Screen. Data for the cln2 rad14 strain (AID 165);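 further: 0% = growth equal to vehicle treated cultures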; conditions: S. cerevisiae cln2 rad14 strain, at 50.0 µM, active compounds read high
Outline: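 cln2 rad14 yeast strain; compound exposure; growth inhibition read vs vehicle controls.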

[5] = NCI Yeast Anticancer Drug Screen. Data for the bub3 strain (AID 167); conditions: S. cerevisiae bub3 mutant strain, at 50.0 µM, active compounds read high
Outline: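 Compounds were applied to a genetically altered yeast strain carrying a cell-cycle control defect. Growth inhibition was scored against vehicle-treated controls.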

[6] = NCI Yeast Anticancer Drug Screen. Data for the mlh1 rad18 strain (AID 175); conditions: S. cerevisiae mlh1 rad18 strain growth inhibition; at 50.0 µM; active compounds read high
Outline: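 Yeast w/ defined DNA-repair lesions; compound exposure; growth vs vehicle controls → % inhibition.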

Measured: growth inhibition

O=C1OC(C2Cc3cc4c(cc3C2=O)CCC4)c2ccccc21 (stereo not given)
inactive: [1] -33.1% | [2] -25.4% | [3] -7.75% | [4] -2.55% | [5] -18.9% | [6] -13.4%

Nc1cc(S(=O)(=O)O)nc(N)[n+]1[O-]
inactive: [1] 1.55% | [2] -1.8% | [3] 1.9% | [4] -36.3% | [5] -13.3% | [6] 2.8%

Cc1c(O)c2ccc3ccccc3c2oc1=O
inactive: [1] 5.4% | [2] 5.75% | [3] -7.05% | [4] -37.4% | [5] -47.4% | [6] -6.4%

CC1(CO)CSC(Nc2ccc(Cl)c(Cl)c2)=N1 (stereo not given)
inactive: [1] 19.1% | [2] -12.9% | [3] 37.8% | [4] 32.5% | [5] 20.1% | [6] 19.1%

CCSC(SCC)C(Nc1ccc([N+](=O)[O-])cc1[N+](=O)[O-])C(OC(C)=O)C(OC(C)=O)C(COC(C)=O)OC(C)=O (stereo not given)
inactive: [1] 30.9% | [2] 9.65% | [3] 10.2% | [4] 14.8% | [5] -2.9% | [6] 12.8%

CC1CN(C(=S)Nc2ccccc2)CCN1c1ccccc1 (stereo not given)
inactive: [1] 4.15% | [2] -2.35% | [3] -4.15% | [4] -34.8% | [5] 9.3% | [6] -5.45%

CCN(CC)c1ccc(N=C2C=CC(=O)C(C)=C2)c(C)c1
inactive: [1] -3.05% | [2] -14.6% | [3] -0.9% | [4] -23.4% | [5] 11.8% | [6] 3.05%

COC(=O)C1(Br)c2ccccc2-c2ccccc21
inactive: [1] -3.15% | [2] 17.7% | [3] 0.45% | [4] -22.4% | [5] 8.5% | [6] -9.3%

CN(N)c1cnn(-c2ccccc2)c(=O)c1Cl
inactive: [1] -37.2% | [2] -48% | [3] -22.1% | [4] 19.4% | [5] 21.4% | [6] -36.6%

O=C(COc1ccc(Cl)c(Cl)c1)NCc1cccc(Cl)c1
inactive: [1] 6.1% | [2] -8.65% | [3] -1.7% | [4] -2.85% | [5] 36.4% | [6] 30.9%

CCOC(=O)C1=C(C)C/C(=N/NC(N)=O)CC1
inactive: [1] 6.35% | [2] -17.9% | [3] -0.95% | [4] 0.05% | [5] -0.95% | [6] -7.85%

COc1cc(C(=O)O)cc(OC(C)=O)c1OC
inactive: [1] 16.6% | [2] 3.9% | [3] 8.3% | [4] 8.65% | [5] 3.4% | [6] 20.7%

CN1c2ccc(C3N(C(=O)C(F)(F)F)C=CN3C(=O)C(F)(F)F)cc2Sc2cc(C3N(C(=O)C(F)(F)F)C=CN3C(=O)C(F)(F)F)ccc21
inactive: [1] -3.65% | [2] 1.15% | [3] -2% | [4] -6.9% | [5] 1.05% | [6] 19.9%

COc1ccc(OC)c(NC(=O)C(=O)NNC(=O)c2sc(NNC(C)=O)nc2C)c1
inactive: [1] 66.7% | [2] 28.8% | [3] 47.4% | [4] 26.5% | [5] 61% | [6] 30.8%

O=[N+]([O-])c1ccc2[nH]c(=S)n(/C=C(/c3ccccc3)S(=O)Cc3ccccc3)c2c1 (stereo not given)
inactive: [1] -2.45% | [2] -22.6% | [3] -18.7% | [4] -3.15% | [5] -12% | [6] -5.15%

O=C(NC(=O)c1c(F)cccc1F)Nc1nc2c(Cl)cccc2s1
inactive: [1] 21.4% | [2] 14.7% | [3] 10.1% | [4] -4.9% | [5] -6.55% | [6] 17.6%

CCOC(=O)C1(c2ccccc2)CCNC(=O)CC1 (stereo not given)
inactive: [1] 7.65% | [2] 8.2% | [3] 16.2% | [4] -14.1% | [5] 13.5% | [6] 8.6%

CC(C)(C)c1cc(-c2cc(C(C)(C)C)[nH]n2)n[nH]1
inactive: [1] 12.8% | [2] 4% | [3] 12.7% | [4] 9.05% | [5] 14.2% | [6] 10.3%

Cc1[nH]c2ccccc2c1C(Cc1ccccc1NC(=O)CCC(=O)O)c1c[nH]c2ccccc12 (stereo not given)
inactive: [1] 9% | [2] -5.05% | [3] -4.5% | [4] -1.5% | [5] -0.9% | [6] 1.05%

OCCNCc1ccc2c(c1)OCO2
inactive: [1] -4.1% | [2] 3.85% | [3] -9.5% | [4] -4.85% | [5] -5.25% | [6] 1.4%
